Experimental data: PubChem BioAssay AID2315 (National Center for Advancing Translational Sciences (NCATS), 2010)
Hit rate of the full screen: of about 290,000 compounds, about 27,000 (9.3%) were called active. Shown is part of a subset that was picked to be rich in actives. Values without a mark were called inactive. Rule as the data show it: active = inhibition mostly above about 28% (no sharp cut-off); inactive = mostly below about 43%.

Assay: A qHTS for Small Molecule Inhibitors of Shiga Toxin; as to inhibition: 0% is about no effect
Details: Vero cells, Shiga toxin protein synthesis inhibition reporter; at 38.7 µM, hits give high values

SMILES	inhibition
C[C@H](NC(=O)C1CC(=O)N(c2ccc3c(c2)OCCO3)C1)C(=O)N1CCC(C(=O)O)CC1 (stereo not given in full)	-10.9%
COc1cccc(C(=O)NNS(=O)(=O)c2ccc(F)cc2)c1	0.43%
COc1cccc(-n2c(N)cc(=O)nc2SCC(=O)Nc2cc(C)on2)c1	13.4%
CCn1ccnc1CN(C)C(=O)c1cc(COc2ccc(Cl)cc2OC)on1	49.5% (active)
CCOC(=O)CSc1nc(N2CCOCC2)c2c(c1C#N)CC(C(C)C)OC2 (stereo not given)	-7.43%
O=C(CN(C(=O)c1csnn1)c1ccc(Br)cc1)NC1CCCC1	-6.01%
O=C(O)c1ccccc1-c1ccccc1C(=O)NCc1cccnc1	-3.52%
NNC(=O)c1ccc(Cl)cc1Cl	16.2%
Cc1ccc(Nc2nnc(SCC(=O)c3cc4ccccc4o3)s2)cc1C	19.8%
Cc1ccc(NC(=O)C(CC(=O)O)C2CCCO2)c(C)c1 (stereo not given)	-1.94%
CCc1cc(-c2nnc(SCC(=O)NC3CC3)n2C)cs1	14.1%
O=C1c2ccccc2C(=O)N1CCOc1ccc(F)cc1	90.8% (active)
N=C1C(c2nc3ccccc3s2)=C(O)CN1NC(=O)c1ccc([N+](=O)[O-])cc1	49.3% (active)
O=C(Nc1ccccc1C(=O)N1CCCCC1)c1ccco1	-5.5%
CC[C@H](C)[C@H](NC(=O)[C@H](Cc1ccc(O)cc1)NC(=O)[C@@H](NC(=O)[C@H](CCCN=C(N)N)NC(=O)[C@@H](N)CC(=O)O)C(C)C)C(=O)N[C@@H](Cc1cnc[nH]1)C(=O)N1CCC[C@H]1C(=O)N[C@@H](Cc1ccccc1)C(=O)O	15%
O=C1OCCN1C(=O)[C@H]1[C@H](c2ccc(Cl)cc2)C(c2cccc(Cl)c2)=NN1c1ccc(Br)cc1	inactive
O=C(Nc1ccc(NC(=O)c2cccs2)cn1)c1ccco1	27.3%
Cc1cccc(NC(=O)C(C)SCc2ccccc2)c1 (stereo not given)	30.2%
COCCNC(=O)C1CCN(C(=O)C2CC(=O)N(c3ccc(C)cc3)C2)CC1 (stereo not given)	-14.7%
COc1ccccc1C(=O)NC(=S)NC12CC3CC(CC(C3)C1)C2	-21.8%
COc1ccc(-c2cc(C(F)(F)F)nc(SCCC(=O)NCc3ccco3)n2)cc1	25.3% (active)
O=C(/C(=C/c1cccc(Cl)c1)c1nc2ccccc2[nH]1)c1ccccc1	37.9%
CN(c1ccccc1)S(=O)(=O)c1ccc(C(=O)NCCc2ccccc2)cc1	50.1% (active)
CC(C)CNS(=O)(=O)c1ccc(CCC(=O)NCc2ccc(Cl)cc2)cc1	-10.9%

SMILES	inhibition
O=C(O)CSc1nnc(-c2ccc3c(c2)OCO3)n1-c1ccccc1	37%
CCOC(=O)C1CCN(S(=O)(=O)c2ccc3c(c2)N(C)C(=O)CC(=O)N3C)CC1	-0.654%
OC(COc1ccc2ccccc2c1)Cn1cncn1 (stereo not given)	11%
O=C(Cc1ccccc1Cl)N1CCN(c2ccccn2)CC1	7.93%
CC(=O)Nc1ccc(C(=O)CSc2nc3ccc(C)cc3[nH]2)cc1	23.5%
O=C(Nn1cnc2ccccc2c1=O)c1ccc(F)cc1Cl	71.8% (active)
COc1ccc(C(=O)Nc2sc(C)c(C)c2CN2CCOCC2)cc1	82.5% (active)
Cc1cc(C)c2c(-c3ccc(F)cc3)c(C#N)c(=O)n(C)c2n1	-4.95%
COc1ccc(C(=O)Nc2ccnn2C2CCN(Cc3ccncc3)CC2)cc1	-4.63%
O=C(N/N=C/c1cc(Cl)cc([N+](=O)[O-])c1O)C(O)(c1ccccc1)c1ccccc1	-2.27%
O=C(N/N=C/c1coc2ccccc2c1=O)c1cc2ccccc2o1	-15.3%
COc1cc(C(=O)OCC(=O)NC(C)CCc2ccccc2)cc(OC)c1OC (stereo not given)	-9.96%
COc1ccc(-c2cc(C(=O)N3CCN(c4ccc(F)cc4)CC3)no2)cc1	11.7%
O=C(Nc1cnccn1)c1cccnc1	11%
CC(=O)Cc1nsc(NC(=O)c2ccc(COc3ccc(C)cc3)o2)n1	-9.97%
CC(=O)c1ccc(OCCN2CCOCC2)cc1	32.1%
COc1cccc(CNCc2ccc3c(c2)OCO3)c1	-0.994%
O=C(NCc1cccnc1)c1cccc(-c2cc3ccccc3oc2=O)c1	13.7%
Cc1cc(O)c(C2(O)C(=O)Nc3ccccc32)cc1C (stereo not given)	-0.279%
CC(C)(C)c1ccc(C(=O)NNC(=O)Cc2ccccc2)cc1	76.6% (active)
CC(C)(C)OC(=O)CNC(=O)c1[nH]cnc1C(=O)N[C@@H](Cc1ccccc1)C(=O)OCc1ccccc1	7.26%
CCCc1nc(-c2cc3cc(C)ccc3[nH]c2=O)no1	-2.41%
Cc1cccc(NC(=O)Nc2nnc(-c3ccccc3)o2)c1	-5.35%
COC(=O)c1ccc(OC(=O)c2nn(C)cc2Cl)c(OC)c1	8.13%

SMILES	inhibition
Cc1nc(Nc2ccc3c(c2)OCCO3)c2nnn(Cc3ccccc3Cl)c2n1	153% (active)
CC(=O)Nc1c2c(nn1-c1ccc(C)cc1C)CS(=O)C2 (stereo not given)	-1.19%
COc1ccc(/C=N/n2nnnc2N)cc1OC	-3.85%
CCc1ccc(NC(=O)Cn2ncn3c(cc4ccccc43)c2=O)cc1	5.27%
O=S(=O)(NCC1CN(S(=O)(=O)c2ccc3c(c2)OCCO3)C1)c1c(F)cccc1F	-12.4%
O=C(Nc1nonc1-c1ccc(Cl)cc1)c1ccco1	6.78%
COc1ccccc1NC(=O)C(C)OC(=O)CC1CCCC1 (stereo not given)	-16.1%
O=C(/C=C/Nc1ccc(S(=O)(=O)Nc2cnc3ccccc3n2)cc1)c1cccnc1	44.7% (active)
CC(C)(C)SCCSC1=CC(=O)CC(c2ccccc2)C1 (stereo not given)	75.7% (active)
C/C(=N\Nc1ncc(Cl)cc1Cl)c1ccc(S(=O)(=O)NCc2ccco2)cc1	144% (active)
COc1ccc(-c2[nH]nc(-c3ccccc3)c2-c2nc3ccccc3[nH]2)cc1	-19.5%
COC(=O)Nc1ccc(S(=O)(=O)Nc2cc(OC)nc(OC)n2)cc1	-3.18%
Cc1ccc(SCC(=O)Nc2ccc3c(c2)OCCO3)cc1	77.1% (active)
C#CCOc1ccccc1/C=C1/C(=O)ON=C1C	3.31%
COc1ccnc2c1c(=O)n(Cc1cccc(F)c1)c(=O)n2C	-2.76%
CN(C(=O)CCN1C(=O)/C(=C/c2ccccc2F)SC1=S)C1CCS(=O)(=O)C1 (stereo not given)	-3.82%
COc1cc(Cl)c(C)cc1NC(=O)CN1CCCCCC1	14.2%
O=C1N=C(N2CCCC2)S/C1=C\c1cccc(Br)c1	34.8%
O=C1c2cccc3cccc(c23)C(=O)N1c1cccc(O)c1	-6.01%
O=C(C1CC(=O)N(C2CCCCC2)C1)N1CCN(c2ccccc2)CC1 (stereo not given)	27.8%
Cc1ccc(CNC(=O)C2CCN(S(=O)(=O)c3ccc4nc5c(c(C(=O)O)c4c3)CC(C)CC5)CC2)cc1 (stereo not given)	19.6%
Cc1cc(C(=O)CSc2nc(N)cc(=O)[nH]2)c(C)n1Cc1ccco1	-5.79%
CN1C(=O)/C(=N/OC(=O)c2ccccc2Br)c2ccccc21	-3.77%
CCC(O)C1CCN(Cc2cn(-c3ccc(OC)cc3)nc2-c2cccc(F)c2)CC1 (stereo not given)	50.9%

SMILES	inhibition
O=C(Cn1c(COc2ccccc2)nc2ccccc21)Nc1cc(Cl)c(Cl)cc1Cl	3.93%
C/C(N)=C(/C#N)C(=O)COC(=O)C1=NN(c2ccccc2)C(=O)CC1	-13.8%
CCCCCOc1ccc(CSC2=NCCN2)cc1[N+](=O)[O-]	63.7% (active)
COc1cccc(CNS(=O)(=O)c2ccc3c(c2)N(C(C)=O)CCS3)c1	-13.7%
CCCC[C@H]1COCCS(=O)(=O)N1Cc1cccc(Cl)c1	-0.556%
CNC(=O)c1sc(NCc2ccccc2OC)nc1C	4.08%
CCOc1ccc(CN2CCC(n3nccc3NC(=O)C3CC3)CC2)cc1CO	-3.78%
CN(C(=O)c1ccccc1)c1nccnc1C#N	-2.8%
O=C(c1cc(-c2ccc(Cl)cc2)on1)N1CCN(c2ccccc2)CC1	67.5% (active)
CCC(C(=O)NCCC(C)C)N(Cc1ccccc1Cl)C(=O)c1snc(C(N)=O)c1N (stereo not given)	-5.11%
c1ccc(Nc2nc(N3CCOCC3)c3ccccc3n2)cc1	-9.05%
COc1ccc(-c2noc(COc3ccc(Cl)c(C)c3)n2)cc1	25.5% (active)
Cc1ccc(-n2c(C)cc(/C=N/Nc3ccc([N+](=O)[O-])cn3)c2C)c(C)c1	50.3%
COc1ccc(-c2onc3ccc(C(C)=O)cc23)cc1	-4.4%
Cc1nc2ccccc2c(-c2ccccc2)c1C(=O)c1ccccc1	-2.44%
O=C(NC1Cc2ccccc2C1)c1cc(COc2cccc(C(F)(F)F)c2)on1	-0.154%
O=C(Nc1ccccc1N1CCCC1)c1ccc2ccccc2c1	58.1%
O=C(c1cnn(-c2ccc(Cl)cc2)c1)c1ccccc1O	59.4% (active)
COc1ccc(N2CCN(C(=O)c3ccccc3NC(=O)C3=C(C)OCCS3)CC2)cc1	-21.3%
COc1ccccc1-c1nc(SC)n[nH]1	50.6%
CCOC(=O)N1CCN(C(=O)C(C)NC(=O)c2ccco2)CC1 (stereo not given)	-4.62%
COc1cccc(NC(=S)NCc2ccccn2)c1	60.7% (active)
COc1cc(/C=N\NC(=O)CNC(=O)c2cccc([N+](=O)[O-])c2)ccc1O	-6.08%
